An excerpt weighted towards active compounds, which were near 8.2% of everything screened.
SW480 rereplic: A quantitative high throughput screen for small molecules that induce DNA re-replication in SW480 colon adenocarcinoma cells. SW480 DNA re-replication, Hoechst DNA content imaging, 48 h. Potency, µM (doses to about 46.1 µM), for inactives: at the highest dose re-replication activation, actives largely listed as activators. hit rate 1.8% among 340,000; also: % of control where 0% means no effect; nearly all actives have a fitted effect of over 55% in size
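250 cells/well; 23 nL cpd via pin tool; 48 hr, 37 C, 5% CO2; Hoechst 40 min; imager read of total nuclear intensity, ex 405/em 500-530 nm.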
KB-V1 MDR tox: qHTS assay for MDR1-selective chemotherapeutics: Primary screen using the drug-selected MDR subline cells KB-V1; KB-V1 MDR cells viability, CellTiter-Glo, 72 h; Potency, µM (titrated, usually from 46.1 µM), usual class: cytotoxic; hit rate 3.4% among 400,000; AID 1347076, 2019; also: % is scaled to controls: 0 for no effect and ±100 for the full control effect; nearly all actives have a fitted effect of over 60% in size
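Following 72 h at 37 degrees C with compound, KB-V1 cell viability was read by CellTiter-Glo luminescence, medium being phenol-red-free DMEM plus 10% FBS; concentration-response parameters came from normalized, curve-fitted qHTS data.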
ELG1 repair inh: qHTS screen for small molecules that inhibit ELG1-dependent DNA repair in human embryonic kidney (HEK293T) cells expressing luciferase-tagged ELG1; Potency, µM (highest dose often 46.1 µM), inactives show at the top dose activity change, negative = inhibition, most hits filed as inhibitors; AID 504467, 2011; hit rate 2.3% among 330,000; HEK293T ELG1-luciferase reporter, luminescence, 16 h; DNA damage induced by 5-fluorouridine; also: % is scaled to controls: 0 for no effect and ±100 for the full control effect; nearly all actives have a fitted effect of over 55% in size
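Cells (2,000 per well) received 5-fluorouridine plus test compound or DMSO and were incubated 16 hr at 37 °C, 5% CO2. Luciferase activity was read by luminescence 30 min after ONE-Glo addition; signal suppression marked inhibition of damage-induced ELG1 function.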
KB-3-1 cytotox: qHTS assay for MDR1-selective chemotherapeutics: Primary screen using the parental adenocarcinoma cell KB-3-1; KB-3-1 viability, CellTiter-Glo ATP luminescence, 72 h; Potency, µM (top dose mostly 46.1 µM), actives largely listed as cytotoxic; hit rate 1.4% among 400,000; AID 1347075, 2019; also: % is scaled to controls: 0 for no effect and ±100 for the full control effect; nearly all actives have a fitted effect of over 60% in size
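Cells are dispensed, compounds pinned in, plates held at 37 °C for 72 h, then CellTiter-Glo is added and luminescence read after 10 minutes. Cell line: parental KB-3-1 in phenol-red-free DMEM, 10% FBS.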
MCF10A rerep: A quantitative high throughput screen for small molecules that induce DNA re-replication in MCF 10a normal breast cells; Potency, µM (series often up to 46.1 µM), without a hit: at the highest dose activity, positive = re-replication, usual class: activators; MCF 10A DNA re-replication, Hoechst nuclear intensity, 48 h; hit rate 2.9% among 350,000; AID 624296, 2012; also: % of control where 0% means no effect; nearly all actives have a fitted effect of over 50% in size
The depositor's hits bear a star; [ ] = another dose, or the depositor's remark. Calls follow the shape of the dose curve; as a rule, active = well fitted curve in the direction sought with a large enough effect; inconclusive = small, poorly fitted or top-dose-only effect, or another doubt; inactive = no such curve, though single readings can be large; an effect the other way counts as inactive or inconclusive. Potency is read from the fitted curve at half-maximal effect.

`COc1ccc(NC(=O)c2oc3ccccc3c2NC(=O)Cc2coc3c(C)c(C)ccc23)cc1` gave KB-V1 MDR tox inactive and KB-3-1 cytotox inactive.
Screening CN1CCN(C(=O)/C=C/c2ccc([N+](=O)[O-])o2)CC1 returned SW480 rereplic 24%, KB-V1 MDR tox inactive, ELG1 repair inh 0%, KB-3-1 cytotox inactive and MCF10A rerep 21µM*.
`Nc1c2c(=O)oc(-c3ccccc3)cc2nn1-c1ccccc1` gave SW480 rereplic 16µM*, KB-V1 MDR tox 12µM*, ELG1 repair inh inconclusive, KB-3-1 cytotox 23µM* and MCF10A rerep inconclusive.
Nc1c(C(=O)c2ccccc2)sc2nsc(SCCN3CCCC3)c12 was read as SW480 rereplic inconclusive, KB-V1 MDR tox inconclusive, ELG1 repair inh inconclusive, KB-3-1 cytotox inconclusive and MCF10A rerep 21µM*.
`CC(c1nccs1)N(C)C(=O)CCc1nnc(CCc2ccccc2)o1` (centres undefined) gave SW480 rereplic -6%, KB-V1 MDR tox inactive, ELG1 repair inh 3%, KB-3-1 cytotox inactive and MCF10A rerep 2%.
Screening Cc1c(O)ccc(C(=O)CN2CCN(Cc3ccc4c(c3)OCO4)CC2)c1O returned SW480 rereplic -60%, KB-V1 MDR tox 23µM*, ELG1 repair inh inconclusive, KB-3-1 cytotox inactive and MCF10A rerep 3%.
CN(Cc1ccccc1)c1nc2c(c(=O)[nH]c(=O)n2C)n1CCCSc1ncccn1 was read as SW480 rereplic 1%, KB-V1 MDR tox 2.6µM*, ELG1 repair inh inconclusive, KB-3-1 cytotox inconclusive and MCF10A rerep 18%.
Screening O=C(C1=C[C@H](c2ccccc2)C[C@H](OCc2ccc(CO)cc2)O1)N1CCN(Cc2ccc3c(c2)OCO3)CC1 returned SW480 rereplic 2%[9.22 µM], KB-V1 MDR tox inconclusive, ELG1 repair inh 8.2µM*, KB-3-1 cytotox inconclusive and MCF10A rerep inconclusive.
`Cc1ccnc(NC(=O)CSc2ccc3c(c2)OCCO3)c1` gave SW480 rereplic -5%, KB-V1 MDR tox 18µM*, ELG1 repair inh inconclusive, KB-3-1 cytotox inactive and MCF10A rerep 3%.
CCCC(=O)N1CCC1(C)C(=O)Nc1ccc(OC(F)F)cc1 (centres undefined) was read as KB-V1 MDR tox inactive and KB-3-1 cytotox inactive.
CCC(C)Sc1cccc(-c2nc3cc(C)ccn3c2NCc2ccccc2)c1 (centres undefined) was read as SW480 rereplic inconclusive, KB-V1 MDR tox inactive, ELG1 repair inh inconclusive, KB-3-1 cytotox inactive and MCF10A rerep inconclusive.
`Cc1cc(C)cc(-n2c(C)cc(/C=C3\C(=N)N4N=C(CC(C)C)SC4=NC3=O)c2C)c1` gave SW480 rereplic 2%, KB-V1 MDR tox 21µM*, ELG1 repair inh -1%, KB-3-1 cytotox inconclusive and MCF10A rerep 18µM*.
CCCCN1CC[C@H]2C=CC[C@@H](C(=O)NCCc3ccccc3)[C@H]2C1=O was read as SW480 rereplic -12%, KB-V1 MDR tox inconclusive, KB-3-1 cytotox inactive and MCF10A rerep 7%.
For O=c1cc(N2CCCCC2)c(-c2ccccc2)nn1Cc1ccc(F)cc1 the results were SW480 rereplic -13%, KB-V1 MDR tox inactive, ELG1 repair inh inconclusive, KB-3-1 cytotox inconclusive and MCF10A rerep inconclusive.
`Cc1cccc(-c2nc(CN3CCCC(C(=O)NC4CCC(C)CC4)C3)c(C)o2)c1` (centres undefined) gave SW480 rereplic inconclusive, KB-V1 MDR tox 21µM*, ELG1 repair inh inconclusive, KB-3-1 cytotox inactive and MCF10A rerep inconclusive.
`Cc1cc(=O)n(Cc2cccc(F)c2)c2c1c(C)nn2-c1cccc(F)c1` gave KB-V1 MDR tox inactive and KB-3-1 cytotox inactive.
`CCOc1ccc(-n2cc(-c3ccccc3)c3c(N4CCOCC4)ncnc32)cc1` gave SW480 rereplic 2%, KB-V1 MDR tox inactive, ELG1 repair inh 9.2µM*, KB-3-1 cytotox inactive and MCF10A rerep inconclusive.
`COc1ccccc1NC(=O)c1cc2ccccc2o/c1=N\O` gave SW480 rereplic 1%, KB-V1 MDR tox 2.6µM*, ELG1 repair inh inconclusive, KB-3-1 cytotox inactive and MCF10A rerep 8%.
`CCOc1cc(S(=O)(=O)n2cc(-c3ccc(F)cc3)c(N)n2)cc(OCC)c1OCC` gave SW480 rereplic inconclusive, KB-V1 MDR tox 16µM*, ELG1 repair inh 15µM*, KB-3-1 cytotox inconclusive and MCF10A rerep 15%.
Screening CN(Cc1nc2ccccc2c(=O)[nH]1)C(=O)c1ccccc1OCc1ccc(Cl)cc1 returned SW480 rereplic 0%, KB-V1 MDR tox inactive, ELG1 repair inh inconclusive, KB-3-1 cytotox inactive and MCF10A rerep 0%.
`COc1ccc(NC(=O)CCCSc2nc(-c3ccco3)cc(C(F)(F)F)n2)cc1OC` gave SW480 rereplic 10%, KB-V1 MDR tox inactive, ELG1 repair inh 21µM*, KB-3-1 cytotox inactive and MCF10A rerep 10%.
For COC(=O)c1ccc(-n2c(C)cc(-c3csc(NC(=O)c4ccc(S(=O)(=O)N(C)C)cc4)n3)c2C)cc1 the results were SW480 rereplic 1%, KB-V1 MDR tox inactive, ELG1 repair inh 13µM*, KB-3-1 cytotox inactive and MCF10A rerep 0%.
Screening COc1cc(CNCCc2c[nH]c3ccccc23)cc(Cl)c1OCC(N)=O returned SW480 rereplic -2%, KB-V1 MDR tox inactive, ELG1 repair inh 2%, KB-3-1 cytotox inactive and MCF10A rerep inconclusive.
Screening Cc1ccc(NC(=O)c2ccc(=O)[nH]c2)cc1S(=O)(=O)N1CCCCCC1 returned SW480 rereplic -3%, KB-V1 MDR tox inactive, ELG1 repair inh 16µM*, KB-3-1 cytotox inactive and MCF10A rerep 12%.
Screening Cn1c(N)c(C(=O)CSc2nnc(Cc3cccs3)n2C2CC2)c(=O)n(C)c1=O returned SW480 rereplic -5%, KB-V1 MDR tox inactive, ELG1 repair inh 24%, KB-3-1 cytotox inactive and MCF10A rerep -1%.
`O=c1cc(N2CCCCC2)c(-c2ccccc2)n[nH]1` gave SW480 rereplic -3%, KB-V1 MDR tox inactive, ELG1 repair inh -5%, KB-3-1 cytotox inactive and MCF10A rerep 1%.
COc1ccccc1N(C)S(=O)(=O)c1ccc(C(=O)N(C)Cc2cccc(OC)c2OC)cc1 was read as KB-V1 MDR tox inactive and KB-3-1 cytotox inactive.
Screening COc1ccc(C2c3c(oc4ccc(F)cc4c3=O)C(=O)N2Cc2ccc3c(c2)OCO3)cc1 (centres undefined) returned KB-V1 MDR tox inactive and KB-3-1 cytotox inactive.

Source: PubChem
